# Experimental data reported in PubChem BioAssay (Tox21).
# Values without a mark were called inactive. Records with an inconclusive call do not appear. Where a call stands in place of a potency, no number is given. Activity calls are given as the source filed them. Unless noted, calls follow the shape of the dose curve; as a rule, active = well fitted curve in the direction sought with a large enough effect in the repeat runs; inconclusive = weak or mixed curves; inactive = no such curve, though single readings can be large; an effect the other way counts as inactive or inconclusive.
# Columns and labels:
# [1] = qHTS assay to identify small molecule antagonists of the estrogen related receptor signaling pathway with the pleiotropic PPARgamma coactivator (PGC) from Tox21 10K library - cell viability counter screen (AID 1224840; active = well fitted cell-killing curve with a large enough effect in the repeat runs, not every such curve was filed as active; also: nearly all actives have a fitted effect of over 40% in size); details: PGC/ERR reporter cells viability, CellTiter-Fluor, 17.5 h; series mostly up to 92.4 µM
# How it was run: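 Here the PGC/ERR cells serve as a cytotoxicity control: they are exposed to compounds for 17.5 hours at 37 C, and live-cell signal is quantified using CellTiter-Fluor fluorescence.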
# [2] = target: Thyrotropin receptor (Homo sapiens) (UniProt P16473); test: qHTS assay to identify small molecule agonists of the thyroid stimulating hormone receptor (TSHR) signaling pathway (AID 1224843; calls by dose curve; also: nearly all actives have a fitted effect of over 45% in size); details: TSHR-HEK293 cells, cAMP HTRF, agonist mode, 30 min; series mostly up to 92.4 µM
# Chain of Thyrotropin receptor (Homo sapiens) (P16473 whole entry, looked up): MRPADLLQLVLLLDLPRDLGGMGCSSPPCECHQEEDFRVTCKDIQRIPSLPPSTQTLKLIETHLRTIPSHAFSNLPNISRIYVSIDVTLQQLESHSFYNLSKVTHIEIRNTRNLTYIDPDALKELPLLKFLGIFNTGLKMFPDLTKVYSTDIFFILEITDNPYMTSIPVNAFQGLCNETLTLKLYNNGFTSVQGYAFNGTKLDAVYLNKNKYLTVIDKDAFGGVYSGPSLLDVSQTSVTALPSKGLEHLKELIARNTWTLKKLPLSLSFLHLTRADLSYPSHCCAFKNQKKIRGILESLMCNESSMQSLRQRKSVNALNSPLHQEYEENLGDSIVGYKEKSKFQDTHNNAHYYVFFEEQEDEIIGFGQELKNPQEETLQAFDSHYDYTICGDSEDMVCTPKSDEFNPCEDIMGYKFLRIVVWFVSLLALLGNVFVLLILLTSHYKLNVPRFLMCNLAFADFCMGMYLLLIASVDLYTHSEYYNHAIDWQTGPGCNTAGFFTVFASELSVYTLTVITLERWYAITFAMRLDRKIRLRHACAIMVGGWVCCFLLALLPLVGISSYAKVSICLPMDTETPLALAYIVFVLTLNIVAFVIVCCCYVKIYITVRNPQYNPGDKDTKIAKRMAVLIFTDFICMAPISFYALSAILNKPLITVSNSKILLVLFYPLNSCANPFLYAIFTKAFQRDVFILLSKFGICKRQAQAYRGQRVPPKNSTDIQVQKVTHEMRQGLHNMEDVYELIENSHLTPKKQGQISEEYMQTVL
# How it was run: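 Screening of the Tox21 10K collection used HEK293 cells engineered with TSHR at 800 cells per well. After a 30-min room-temperature compound exposure, HTRF cAMP reagents were added and fluorescence recorded 1 h later.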
# [3] = qHTS assay to identify small molecule agonists of the hypoxia (HIF-1) signaling pathway - cell viability counter screen (AID 1224844; calls by dose curve; also: nearly all actives have a fitted effect of over 50% in size); details: HRE-bla ME-180 viability, CellTiter-Glo luminescence, 17 h; series mostly up to 76.8 µM
# How it was run: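 Multiplexed with the HRE beta-lactamase assay, this viability read used CellTiter-Glo luminescence (30 min, RT) on HRE-bla ME-180 cells treated 17 hrs with compounds in 0.5% dialyzed FBS medium.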
# [4] = qHTS assay to identify small molecule agonists of H2AX (AID 1224845; active = well fitted activation curve with a large enough effect in the signal ratio in the repeat runs, not every such curve was filed as active; the % refers to the signal ratio); details: CHO-K1 phospho-H2AX Ser139 HTRF, 3 h; series mostly up to 154 µM
# How it was run: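 Phospho-H2AX Ser139 measured by HTRF (ex 320 nm; em 665 and 620 nm) after 24 hr antibody incubation. Compounds, 15 concentrations, 0.76% DMSO, were applied to CHO-K1 cells for 3hr at 37C before lysis.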
# [5] = qHTS assay to identify small molecule agonists of the hypoxia (HIF-1) signaling pathway (AID 1224846; active = well fitted activation curve with a large enough effect in the signal ratio in the repeat runs, not every such curve was filed as active; the % refers to the signal ratio); details: HRE-bla ME-180 cells, beta-lactamase ratio, 17 h; series mostly up to 76.8 µM
# How it was run: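 Hypoxia-pathway activation was scored as increased beta-lactamase from an HRE-controlled reporter in ME-180 cells; plated at 2,000 cells per well with 0.5% dialyzed FBS, they were exposed 17 hrs to compounds and then given CCF4-AM.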
# [6] = qHTS assay to identify small molecule agonists of H2AX - cell viability counter screen (AID 1224847; calls by dose curve;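 also: wild-type CHO-K1 cells; top concentration of the series differs between compounds; nearly all actives have a fitted effect of over 30% in size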); details: CHO-K1 viability, CellTiter-Glo luminescence, 3 h; series mostly up to 154 µM
# How it was run: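 Counter-screen for viability: CellTiter-Glo ATP luminescence read after 3 h compound treatment (15-point titration, 0.76% DMSO final) of CHO-K1 cells at 37C, with 30 min room-temperature reagent incubation.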
# [7] = qHTS RealTime-Glo MT Cell Viability Assay in HepG2 cells - 24 hour (AID 1224867); details: RealTime-Glo luminescence; series mostly up to 76.8 µM; also: nearly all actives have a fitted effect of over 50% in size
# How it was run: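 Viability was tracked continuously by NanoLuc luminescence from prosubstrate reduced by living HepG2 cells, at successive time points over 40 h of compound exposure. Cells with reagent were preincubated 5 h at 37 °C before compound addition.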
# [8] = qHTS RealTime-Glo MT Cell Viability Assay in HEK293 cells - 32 hour (AID 1224868); details: RealTime-Glo luminescence; series mostly up to 76.8 µM; also: top concentration of the series differs between compounds; nearly all actives have a fitted effect of over 50% in size
# How it was run: (§1)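 Viability tracked continuously by luminescence as live cells reduce a prosubstrate for NanoLuc; HEK293 cells preincubated 5 h, compound-treated at 37 C, and read at 0, 8, 16, 24, 32 and 40 h.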
# [9] = A CellTox Green Cytotoxicity Assay to monitor cytotoxicity in HEK293 cells - 0 hour (AID 1224869); details: CellTox Green fluorescence; series mostly up to 76.8 µM; also: nearly all actives have a fitted effect of over 50% in size
# How it was run: (§2)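 Seeding of HEK293 cells together with cytotoxicity dye preceded a 5 h incubation at 37 C/5% CO2. Test compounds in DMSO were then added and fluorescence monitored across 40 h.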
# [10] = qHTS RealTime-Glo MT Cell Viability Assay in HepG2 cells - 40 hour (AID 1224870); details: RealTime-Glo luminescence; series mostly up to 76.8 µM; also: nearly all actives have a fitted effect of over 50% in size
# How it was run: (§3)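 Real-time viability: cells seeded at 600 per well together with NanoLuc and cell-permeant prosubstrate, compounds added after 5 h incubation. Luminescence tracked at 0, 8, 16, 24, 32 and 40 h of exposure.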
# [11] = A CellTox Green Cytotoxicity Assay to monitor cytotoxicity in HEK293 cells - 40 hour (AID 1224871); details: CellTox Green fluorescence; series mostly up to 76.8 µM; also: nearly all actives have a fitted effect of over 45% in size; also: potency is read from the fitted curve at half-maximal effect
# How it was run: as §2
# [12] = qHTS RealTime-Glo MT Cell Viability Assay in HEK293 cells - 16 hour (AID 1224872); details: RealTime-Glo luminescence; series mostly up to 76.8 µM
# How it was run: as §1
# [13] = qHTS RealTime-Glo MT Cell Viability Assay in HepG2 cells - 8 hour (AID 1224873); details: RealTime-Glo luminescence; series mostly up to 76.8 µM; also: nearly all actives have a fitted effect of over 55% in size
# How it was run: as §3
# [14] = qHTS RealTime-Glo MT Cell Viability Assay in HEK293 cells - 40 hour (AID 1224874); details: RealTime-Glo luminescence; max response: hits give low values; also: nearly all actives have a fitted effect of over 50% in size
# How it was run: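 Tox21 screen in HEK293 using RealTime-Glo MT chemistry, with cells and reagent co-dispensed. Luminescence proportional to viable cell number was captured at intervals during 40 h compound exposure at 37 C.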
# [15] = A CellTox Green Cytotoxicity Assay to monitor cytotoxicity in HEK293 cells - 24 hour (AID 1224875); details: CellTox Green fluorescence; series mostly up to 76.8 µM; also: nearly all actives have a fitted effect of over 45% in size
# How it was run: as §2
# [16] = A CellTox Green Cytotoxicity Assay to monitor cytotoxicity in HepG2 cells - 16 hour (AID 1224876); details: CellTox Green fluorescence; series mostly up to 76.8 µM; also: nearly all actives have a fitted effect of over 45% in size
# How it was run: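 Nonlytic assay: viable cells exclude the dye, so fluorescence scales with cell death. HepG2 at 600 cells/well, compounds added after 5 h, signal read across 40 h.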
# [17] = qHTS assay to identify small molecule antagonists of the estrogen related receptor signaling pathway with the pleiotropic PPARgamma coactivator (PGC) from Tox21 10K library (AID 1224841; call rule not given here); details: PGC/ERR reporter cell line, ONE-Glo luciferase, 18 h; series mostly up to 92.4 µM
# How it was run: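 Each well held 2,000 PGC/ERR cells, pre-incubated six hours (37 C, 5% CO2). Test substances in DMSO were added by pin tool and left for 18 h at 37 C before luciferase detection by One-Glo.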
# [18] = qHTS assay to identify small molecule agonists of the estrogen related receptor signaling pathway with the pleiotropic PPARgamma coactivator (PGC) from Tox21 10K library (AID 1224842); details: PGC/ERR reporter cell line, luciferase ONE-Glo, 18 h; series mostly up to 92.4 µM; also: nearly all actives have a fitted effect of over 15% in size
# How it was run: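 Luminescence from One-Glo (30 min, room temperature) measured after PGC/ERR cells had 18 h at 37 C with pinned compound (23 nL in DMSO). Cells had been seeded at 2,000 per well and pre-incubated 6 h.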
# [19] = qHTS assay to identify small molecule antagonists of the estrogen related receptor (ERR) signaling pathway from Tox21 library (AID 1224848); details: ERR reporter cell line, luciferase antagonist mode, 18 h; series mostly up to 92.4 µM; also: nearly all actives have a fitted effect of over 50% in size; also: potency is read from the fitted curve at half-maximal effect
# How it was run: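 Antagonist-mode screen of the Tox21 10K library in an NTP-provided ERR reporter cell line; 18 h compound exposure at 37 C, luminescence measured with ONE-Glo.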
# [20] = qHTS assay to identify small molecule agonists of the estrogen related receptor (ERR) signaling pathway from Tox21 library (AID 1224849; calls by dose curve; also: nearly all actives have a fitted effect of over 15% in size); details: ERR reporter cell line, ONE-Glo luciferase, 18 h; at 92.4 µM (top of the series) unless noted
# How it was run: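 Six hours post-seeding at 37 C/5% CO2, ERR cells receive DMSO-solubilised compounds; after 18 h at 37 C, ONE-Glo reagent is applied and luminescence recorded.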
SMILES,outcome [1],outcome [2],outcome [3],outcome [4],outcome [5],outcome [6],outcome [7],Potency [8],Potency [9],outcome [10],Potency [11],Potency [12],outcome [13],max response [14] [%],Potency [15],Potency [16],outcome [17],outcome [18],Potency [19],"activity change, positive = activation [20]"
CCc1occc(=O)c1O,inactive,inactive,inactive,inactive,inactive,inactive,inactive,inactive,inactive,inactive,inactive,inactive,inactive,3.56,inactive,inactive,,,,
CC1=C(C(=O)O)N2C(=O)[C@@H](NC(=O)[C@H](N)c3ccccc3)[C@H]2SC1,inactive,,inactive,inactive,,inactive,inactive,inactive,inactive,inactive,inactive,inactive,inactive,0.975,inactive,inactive,inactive,inactive,inactive,5.12% [at 42.5 µM]
CC1CCc2c(N3CCC(O)CC3)c(F)cc3c(=O)c(C(=O)O)cn1c23 (stereo not given),inactive,inactive,,,inactive,inactive,inactive,inactive,inactive,inactive,inactive,inactive,inactive,-0.0801,inactive,inactive,,inactive,,-17.9% [at 42.5 µM]
ONc1ccccc1,inactive,inactive,inactive,inactive,inactive,inactive,inactive,inactive,inactive,inactive,,inactive,inactive,-13.8,inactive,inactive,inactive,,inactive,20.7% (active)
CCO,inactive,inactive,inactive,inactive,inactive,inactive,inactive,inactive,inactive,inactive,inactive,inactive,inactive,0.927,inactive,inactive,,,,
O=C(CCCCC(=O)Nc1c(I)cc(I)c(C(=O)O)c1I)Nc1c(I)cc(I)c(C(=O)O)c1I,inactive,inactive,inactive,,,inactive,inactive,inactive,inactive,inactive,inactive,,inactive,-12.6,inactive,inactive,,inactive,21.1 µM (active),-37% [at 42.5 µM]
CC(C)(C)NC[C@H](O)COc1cccc2c1CCCC2=O,inactive,,inactive,inactive,,inactive,inactive,inactive,,inactive,,inactive,inactive,-12,,inactive,inactive,inactive,inactive,4.14% [at 42.5 µM]
COC(=O)c1cccc(Cl)c1,inactive,inactive,inactive,inactive,inactive,inactive,inactive,inactive,inactive,inactive,inactive,inactive,inactive,11,inactive,inactive,,,,
c1ccc2cnccc2c1,inactive,,inactive,inactive,inactive,inactive,inactive,inactive,inactive,inactive,inactive,inactive,inactive,9.26,,inactive,,inactive,inactive,7.4%
c1ccc2c(CC3=NCCN3)cccc2c1,inactive,,inactive,inactive,,inactive,inactive,inactive,inactive,,inactive,inactive,inactive,-13.3,inactive,inactive,inactive,inactive,inactive,4.17% [at 42.5 µM]
O=C(O)CCCCCC(=O)O,inactive,,,inactive,inactive,inactive,inactive,inactive,inactive,inactive,22 µM (active),inactive,inactive,0.774,,inactive,inactive,inactive,inactive,1.8%
CCC(C(=O)OCCN1CCOC(c2ccccc2)C1C)c1ccccc1 (stereo not given),inactive,,inactive,,inactive,,inactive,,inactive,inactive,inactive,,inactive,,inactive,inactive,,inactive,,-23.3% [at 42.5 µM]
c1ccc(B(c2ccccc2)c2ccccc2)cc1,inactive,,,,inactive,inactive,inactive,,inactive,inactive,inactive,,inactive,,,inactive,inactive,inactive,inactive,
C=CC(=O)OCC1CCCO1 (stereo not given),inactive,inactive,inactive,inactive,inactive,inactive,inactive,inactive,inactive,inactive,inactive,inactive,inactive,0.647,inactive,inactive,,,,
c1ccc(-c2nn[nH]n2)cc1,inactive,,inactive,inactive,inactive,,inactive,inactive,inactive,inactive,inactive,inactive,inactive,6,inactive,inactive,inactive,inactive,inactive,8.29%
CC(C)(CO)C(O)C(=O)NCCCO (stereo not given),inactive,inactive,,inactive,,inactive,inactive,inactive,inactive,,inactive,inactive,inactive,2.36,,inactive,,inactive,inactive,0.356%
